In PubChem BioAssay AID588683 (Broad Institute, 2011):
Potency and affinity values are given separately. The source made the active and inactive calls. A call without a number means that no potency is given here. How the calls were made is not given here.

target: Kelch-like ECH-associated protein 1 (Homo sapiens) + Nuclear factor erythroid 2-related factor 2 (Homo sapiens) (UniProt Q14145+Q16236); assay: disruptors of Keap1 binding to Nrf2 peptide – biochemical, fluorescence polarization, cherry-picked samples, dose response (AID 588683); settings: plate reader; series mostly up to 26 µM;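 further: Kelch domain of Keap1 binding a fluorescein-labelled 9mer Nrf2 peptide; more negative means stronger inhibition of peptide binding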
Sequence (Q14145 whole entry, looked up, the tested form may be a part): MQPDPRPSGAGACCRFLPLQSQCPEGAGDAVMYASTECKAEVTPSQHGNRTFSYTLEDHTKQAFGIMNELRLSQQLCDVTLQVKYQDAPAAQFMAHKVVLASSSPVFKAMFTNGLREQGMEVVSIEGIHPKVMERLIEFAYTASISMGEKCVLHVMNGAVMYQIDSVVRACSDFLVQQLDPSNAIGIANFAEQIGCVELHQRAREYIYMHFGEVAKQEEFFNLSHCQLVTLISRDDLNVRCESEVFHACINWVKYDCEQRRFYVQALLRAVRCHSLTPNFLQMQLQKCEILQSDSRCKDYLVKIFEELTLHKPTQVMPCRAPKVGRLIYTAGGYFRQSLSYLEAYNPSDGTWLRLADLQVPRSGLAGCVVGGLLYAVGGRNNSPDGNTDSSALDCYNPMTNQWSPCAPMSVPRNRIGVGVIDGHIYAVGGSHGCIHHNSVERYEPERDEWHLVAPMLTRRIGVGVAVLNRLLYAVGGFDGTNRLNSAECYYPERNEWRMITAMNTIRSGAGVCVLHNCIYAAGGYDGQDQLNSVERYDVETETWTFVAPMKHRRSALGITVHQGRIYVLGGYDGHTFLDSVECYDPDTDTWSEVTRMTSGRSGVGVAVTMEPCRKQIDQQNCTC
Sequence (Q16236 whole entry, looked up, the tested form may be a part): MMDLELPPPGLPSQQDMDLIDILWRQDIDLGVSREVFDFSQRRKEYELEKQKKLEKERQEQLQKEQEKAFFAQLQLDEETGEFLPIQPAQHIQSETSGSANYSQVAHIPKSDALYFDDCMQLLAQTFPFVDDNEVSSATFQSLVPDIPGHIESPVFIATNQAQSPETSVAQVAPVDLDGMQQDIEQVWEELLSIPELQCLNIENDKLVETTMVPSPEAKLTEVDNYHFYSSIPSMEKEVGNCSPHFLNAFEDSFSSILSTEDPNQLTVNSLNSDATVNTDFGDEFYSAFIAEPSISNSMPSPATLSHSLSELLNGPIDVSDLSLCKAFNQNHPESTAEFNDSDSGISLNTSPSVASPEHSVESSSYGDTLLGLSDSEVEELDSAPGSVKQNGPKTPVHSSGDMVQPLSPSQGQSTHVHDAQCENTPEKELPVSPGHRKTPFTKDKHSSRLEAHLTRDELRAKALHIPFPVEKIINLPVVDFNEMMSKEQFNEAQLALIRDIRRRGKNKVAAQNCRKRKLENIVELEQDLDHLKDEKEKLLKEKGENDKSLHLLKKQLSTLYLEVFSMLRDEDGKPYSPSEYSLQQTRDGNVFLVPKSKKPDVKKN

SMILES	outcome
CCn1cc(C=C2C(=O)NC(=O)NC2=O)c2ccccc21	inactive
O=C(O)c1cccc2c1NC(C(=O)O)C1CC(Sc3ccccc3[N+](=O)[O-])C(Cl)C21 (stereo unspecified)	inactive
Cn1cc(/C=C2\C(=O)NC(=O)N(c3ccccc3)C2=O)c2ccccc21	inactive
CCCCc1ccc(C(=O)O)nc1	inactive
Cc1cc(C=C2C(=O)NC(=O)NC2=O)c(C)n1-c1cccnc1	inactive
COCCNC(=O)Cn1cc(/C=C2\C(=O)NC(=O)N(c3cccc(C)c3C)C2=O)c2ccccc21	inactive
CCOC(=O)c1c(/N=C/c2c(O)n(-c3cccc(C)c3)c(=O)[nH]c2=O)sc2c1CCCC2	inactive
CC1(O)CCN2C(=O)CCc3cccc1c32 (stereo unspecified)	inactive
CN1/C(=C\C=C2C(=O)NC(=O)NC2=O)C(C)(C)c2ccccc21	inactive
COc1ccc(-n2c(CNCCc3ccc(C)cc3)nc3ccccc3c2=O)cc1	inactive
CN1CC=C2C(C#N)=C(N)C(C#N)(C#N)C(c3ccncc3)C2C1 (stereo unspecified)	inactive
